# About 2,000 (36%) of roughly 5,500 compounds were called active. Not shown: some 18% with an inconclusive outcome. Some of the results follow. Values without a mark were called inactive. No stated cut-off is given here; in the data, active means normalized growth mostly below about 0.91 (no sharp cut-off); inconclusive means no clear call, values can overlap the other calls; inactive means mostly above about 0.92.
# Test: chemical genetic growth profiling, strain panel (AID 1159580);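 further: tested at 20 µM; growth read once vehicle control cultures reached saturation at 30 °C; 1 = growth at the plate median or of vehicle wells; lower values mean less growth of the strain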
# Conditions: growth OD
smiles,measurement,setting,value
O=C(O[C@@H]1Cc2c(O)cc(O)cc2O[C@@H]1c1cc(O)c(=O)c2c(O)c(O)cc([C@H]3Oc4cc(O)cc(O)c4C[C@H]3OC(=O)c3cc(O)c(O)c(O)c3)c2c1)c1cc(O)c(O)c(O)c1,normalized growth,"S. cerevisiae deletion strains, locus YJR075W, strain HOC1, hits give low values",0.753 (active)
same,normalized growth,"S. cerevisiae deletion strains, locus YKL009W, strain mrt4, hits give low values",1.06
same,normalized growth,"S. cerevisiae deletion strains, locus YKL068W, hits give low values",1.04
same,normalized growth,"S. cerevisiae deletion strains, locus YKL085W, strain MDH1 (second series), hits give low values",1.05
same,normalized growth,"S. cerevisiae deletion strains, locus YKL085W, strain MDH1, hits give low values",1.05
same,normalized growth,"S. cerevisiae deletion strains, locus YKL160W, strain elf1, hits give low values",0.71 (active)
same,normalized growth,"S. cerevisiae deletion strains, locus YKL190W, strain CNB1, hits give low values",0.637 (active)
same,normalized growth,"S. cerevisiae deletion strains, locus YKR001C, strain vps1, hits give low values",0.979
same,normalized growth,"S. cerevisiae deletion strains, locus YKR026C, strain gcn3, hits give low values",0.971
same,normalized growth,"S. cerevisiae deletion strains, locus YKR091W, strain srl3, hits give low values",0.927 (active)
same,normalized growth,"S. cerevisiae deletion strains, locus YLL001W, strain dnm1, hits give low values",0.614 (active)
same,normalized growth,"S. cerevisiae deletion strains, locus YLL026W, hits give low values",0.553 (active)
same,normalized growth,"S. cerevisiae deletion strains, locus YLL041C, strain sdh2, hits give low values",0.661 (active)
same,normalized growth,"S. cerevisiae deletion strains, locus YLR027C, strain aat2, hits give low values",0.407 (active)
same,normalized growth,"S. cerevisiae deletion strains, locus YLR039C, strain RIC1, hits give low values",0.598 (active)
same,normalized growth,"S. cerevisiae deletion strains, locus YLR058C, strain SHM2, hits give low values",0.525 (active)
same,normalized growth,"S. cerevisiae deletion strains, locus YLR102C, strain apc9, hits give low values",1.04
same,normalized growth,"S. cerevisiae deletion strains, locus YLR113W, strain HOG1, hits give low values",1.12
same,normalized growth,"S. cerevisiae deletion strains, locus YLR221C, strain rsa3, hits give low values",0.573 (active)
same,normalized growth,"S. cerevisiae deletion strains, locus YLR258W, strain gsy2, hits give low values",0.523 (active)
same,normalized growth,"S. cerevisiae deletion strains, locus YLR262C, strain YPT6 (second series), hits give low values",0.539 (active)
same,normalized growth,"S. cerevisiae deletion strains, locus YLR262C, strain YPT6, hits give low values",0.69
same,normalized growth,"S. cerevisiae deletion strains, locus YLR268W, strain sec22, hits give low values",0.81 (active)
same,normalized growth,"S. cerevisiae deletion strains, locus YLR320W, strain mms22, hits give low values",0.619 (active)
same,normalized growth,"S. cerevisiae deletion strains, locus YLR330W, strain CHS5, hits give low values",0.898 (active)
same,normalized growth,"S. cerevisiae deletion strains, locus YLR342W, strain FKS1 (second series), hits give low values",0.449 (active)
same,normalized growth,"S. cerevisiae deletion strains, locus YLR342W, strain FKS1, hits give low values",0.447 (active)
same,normalized growth,"S. cerevisiae deletion strains, locus YLR357W, strain rsc2, hits give low values",0.602 (active)
same,normalized growth,"S. cerevisiae deletion strains, locus YLR370C, strain arc18, hits give low values",0.499 (active)
same,normalized growth,"S. cerevisiae deletion strains, locus YLR371W, strain rom2, hits give low values",0.849 (active)
same,normalized growth,"S. cerevisiae deletion strains, locus YLR384C, strain iki3, hits give low values",0.713 (active)
same,normalized growth,"S. cerevisiae deletion strains, locus YLR418C, strain cdc73, hits give low values",0.583 (active)
same,normalized growth,"S. cerevisiae deletion strains, locus YML016C, strain PPZ1, hits give low values",0.482 (active)
same,normalized growth,"S. cerevisiae deletion strains, locus YML032C, strain rad52, hits give low values",1.05
same,normalized growth,"S. cerevisiae deletion strains, locus YML120C, strain ndi1, hits give low values",0.634 (active)
same,normalized growth,"S. cerevisiae deletion strains, locus YML124C, strain tub3, hits give low values",1.02
same,normalized growth,"S. cerevisiae deletion strains, locus YMR058W, strain fet3, hits give low values",0.101 (active)
same,normalized growth,"S. cerevisiae deletion strains, locus YMR078C, strain ctf18, hits give low values",1.02
same,normalized growth,"S. cerevisiae deletion strains, locus YMR125W, strain sto1, hits give low values",1.04
same,normalized growth,"S. cerevisiae deletion strains, locus YMR129W, hits give low values",0.604 (active)
same,normalized growth,"S. cerevisiae deletion strains, locus YMR205C, strain PFK2, hits give low values",0.353 (active)
same,normalized growth,"S. cerevisiae deletion strains, locus YMR223W, strain ubp8, hits give low values",0.979
same,normalized growth,"S. cerevisiae deletion strains, locus YMR231W, strain pep5, hits give low values",0.158 (active)
same,normalized growth,"S. cerevisiae deletion strains, locus YMR263W, strain SAP30, hits give low values",0.723 (active)
same,normalized growth,"S. cerevisiae deletion strains, locus YMR307W, strain GAS1, hits give low values",0.481 (active)
same,normalized growth,"S. cerevisiae deletion strains, locus YNL067W, strain RPL9B, hits give low values",0.699 (active)
same,normalized growth,"S. cerevisiae deletion strains, locus YNL071W, strain lat1, hits give low values",0.607 (active)
same,normalized growth,"S. cerevisiae deletion strains, locus YNL128W, strain TEP1, hits give low values",0.351 (active)
same,normalized growth,"S. cerevisiae deletion strains, locus YNL153C, strain GIM3, hits give low values",0.741 (active)
same,normalized growth,"S. cerevisiae deletion strains, locus YNL183C, strain NPR1, hits give low values",0.983
same,normalized growth,"S. cerevisiae deletion strains, locus YNL209W, strain ssb2, hits give low values",0.149 (active)
same,normalized growth,"S. cerevisiae deletion strains, locus YNL233W, strain BNI4, hits give low values",0.768 (active)
same,normalized growth,"S. cerevisiae deletion strains, locus YNL248C, strain rpa49, hits give low values",0.863 (active)
same,normalized growth,"S. cerevisiae deletion strains, locus YNL250W, strain rad50, hits give low values",1.02
same,normalized growth,"S. cerevisiae deletion strains, locus YNL271C, strain bni1, hits give low values",1.03
same,normalized growth,"S. cerevisiae deletion strains, locus YNL298W, strain CLA4, hits give low values",1.03
same,normalized growth,"S. cerevisiae deletion strains, locus YNL307C, strain MCK1, hits give low values",1.04
same,normalized growth,"S. cerevisiae deletion strains, locus YNL322C, strain KRE1 (second series), hits give low values",0.857 (active)
same,normalized growth,"S. cerevisiae deletion strains, locus YNL322C, strain KRE1, hits give low values",0.569 (active)
same,normalized growth,"S. cerevisiae deletion strains, locus YNR049C, strain mso1, hits give low values",0.913 (active)
same,normalized growth,"S. cerevisiae deletion strains, locus YNR052C, strain pop2, hits give low values",0.975
same,normalized growth,"S. cerevisiae deletion strains, locus YOL006C, strain TOP1, hits give low values",0.216 (active)
same,normalized growth,"S. cerevisiae deletion strains, locus YOL012C, strain htz1",0.378
same,normalized growth,"S. cerevisiae deletion strains, locus YOL147C, strain pex11, hits give low values",1.01
same,normalized growth,"S. cerevisiae deletion strains, locus YOR001W, strain rrp6, hits give low values",0.57 (active)
same,normalized growth,"S. cerevisiae deletion strains, locus YOR061W, strain CKA2, hits give low values",0.848 (active)
same,normalized growth,"S. cerevisiae deletion strains, locus YOR069W, strain VPS5, hits give low values",0.891 (active)
same,normalized growth,"S. cerevisiae deletion strains, locus YOR070C, strain gyp1, hits give low values",0.495 (active)
same,normalized growth,"S. cerevisiae deletion strains, locus YOR080W, strain dia2, hits give low values",0.286 (active)
same,normalized growth,"S. cerevisiae deletion strains, locus YOR083W, strain WHI5, hits give low values",0.543 (active)
same,normalized growth,"S. cerevisiae deletion strains, locus YOR106W, strain vam3, hits give low values",0.119 (active)
same,normalized growth,"S. cerevisiae deletion strains, locus YOR136W, strain idh2, hits give low values",0.99
same,normalized growth,"S. cerevisiae deletion strains, locus YOR144C, strain elg1, hits give low values",1.01
same,normalized growth,"S. cerevisiae deletion strains, locus YOR184W, strain ser1, hits give low values",0.857 (active)
same,normalized growth,"S. cerevisiae deletion strains, locus YOR231W, strain MKK1, hits give low values",1.04
same,normalized growth,"S. cerevisiae deletion strains, locus YOR265W, strain rbl2, hits give low values",0.658 (active)
same,normalized growth,"S. cerevisiae deletion strains, locus YOR270C, strain vph1, hits give low values",0.223 (active)
same,normalized growth,"S. cerevisiae deletion strains, locus YOR290C, strain snf2, hits give low values",0.496 (active)
same,normalized growth,"S. cerevisiae deletion strains, locus YOR316C, strain cot1, hits give low values",1.04
same,normalized growth,"S. cerevisiae deletion strains, locus YPL051W, strain arl3, hits give low values",0.263 (active)
same,normalized growth,"S. cerevisiae deletion strains, locus YPL055C, strain LGE1, hits give low values",0.473 (active)
same,normalized growth,"S. cerevisiae deletion strains, locus YPL078C, strain atp4, hits give low values",0.705 (active)
same,normalized growth,"S. cerevisiae deletion strains, locus YPL106C, strain sse1, hits give low values",0.593 (active)
same,normalized growth,"S. cerevisiae deletion strains, locus YPL240C, strain hsp82, hits give low values",0.679 (active)
same,normalized growth,"S. cerevisiae deletion strains, locus YPL241C, strain CIN2, hits give low values",0.922 (active)
same,normalized growth,"S. cerevisiae deletion strains, locus YPL256C, strain CLN2, hits give low values",1.15
same,normalized growth,"S. cerevisiae deletion strains, locus YPR119W, strain clb2, hits give low values",1.03
same,normalized growth,"S. cerevisiae deletion strains, locus YPR141C, strain kar3, hits give low values",1.03
same,normalized growth,"S. cerevisiae deletion strains, locus YPR163C, strain tif3, hits give low values",1.02
same,normalized growth,"S. cerevisiae deletion strains, locus YPR167C, strain met16, hits give low values",1.02
same,normalized growth,"S. cerevisiae deletion strains, strain wtn01, hits give low values",0.808 (active)
same,normalized growth,"S. cerevisiae strains, strain wild type, hits give low values",0.491 (active)

# — PubChem BioAssay AID1159580 (chemical genetic matrix, 2015)
